From PubChem BioAssay AID2284378 (EPA ToxCast)
Records with an inconclusive call do not appear. Activity calls are given as the source filed them. The calls were made as follows: active = hit-call score of the fitted dose curve at least 0.9, where 1 is the maximum; inconclusive = response in the unintended direction; inactive = score below 0.9.

Test system: frog Retinoid X Receptor beta (RXRb), gene 394278
Test: ATG_frRXRb_EcoTox2: Attagene TRANS-FACTORIAL EcoTox-2 HepG2 Assay for frog Retinoid X Receptor beta (RXRb)
Protocol: ATG_EcoTox2 is a cell-based, multiplexed assay created by modifying the existing Attagene TRANS-FACTORIAL system to include a panel of nuclear receptors from some or all the following species: human (Homo sapiens), african clawed frog (Xenopus laevis), rainbow trout (Oncorhynchus mykiss), japanese medaka (Oryzias latipes), and zebrafish (Danio rerio). The ECOTOX2-FACTORIAL format uses HepG2, a human liver cell line, with measurements taken at 24 hours after chemical dosing in a 24-well plate. ATG_frRXRb_EcoTox2 is one of 29 assay components calculated in the ATG_EcoTox2 assay. It is designed to make measurements of mRNA induction, a form of inducible reporter, as detected with fluorescence intensity signals by Reverse transcription polymerase chain reaction (RT-PCR) and Capillary electrophoresis technology.The assay endpoint ATG_frRXRb_EcoTox2 was analyzed in the positive analysis fitting direction relative to DMSO as the negative control and baseline of activity. Using a type of inducible reporter, measures of mRNA for gain-of-signal activity can be used to understand the reporter gene at the transcription factor-level as they relate to the gene RXRb. Furthermore, this assay endpoint can be referred to as a primary readout, because this assay has produced multiple assay endpoints where this one serves a reporter gene function. To generalize the intended target to other relatable targets, this assay endpoint is annotated to the nuclear receptor intended target family, where the subfamily is non-steroidal.
Human liver HepG2 cells are transiently transfected with multiple reporter transcription units (MRTUs) in 6-well plates using FuGene 6 reagent (Roche; 3 ml FuGene/1 mg DNA). The MRTU constructs are regulated by a cis-regulating element (promoter). Each RTU expresses a GAL4-UAS that regulates the transcription of a nearby target reporter gene sequence. A major difference between the CIS and TRANS system is that in CIS activities of endogenous TFs are measured, whereas the TRANS assay evaluates changes in activities of exogenous, chimeric NR-Gal4 proteins. […] At the end of 24 hour incubation, total RNA was isolated using TriZol reagent (Invitrogen). The isolated RNA is then reverse-transcribed using oligo(dT) primer and Mo-MLV reverse transcriptase (Invitrogen) with DNAse I (Ambion) treatment for 30 min. The one-tenth of the produced cDNA was amplified by PCR using Taq DNA polymerase (Invitrogen) and two reporter sequence-specific primers. The PCR products were fluorescently labeled by primer extension with 6-arboxyfluorescein (6-FAM) 5'-labeled reporter sequence-specific primer (2 min at 95 C, 20 s at 68 C and 10 min at 72 C) and these products were digested with 5U of HpaI (New England Biolabs) for 2h at 37 C. The fragments were purified using Qiaquick PCR columns (Qiagen), analyzed on an ABI 3130xL genetic analyzer (Applied Biosystems) with peak positions identified by using a set of X-rhodamine (ROX)-labeled MapMarker1000 molecular weight standards (BioVentures). The raw capillary electrophoresis data was processed using Attagraph software (Attagene).

SMILES | outcome | AC50
CC(C)(Oc1ccc(Cl)cc1)C(=O)O | inactive | 
C=C(c1ccc(C(=O)O)cc1)c1cc2c(cc1C)C(C)(C)CCC2(C)C |  | 0.00172 µM (active)
Cc1cccc(Nc2cc(Cl)nc(SCC(=O)O)n2)c1C |  | 23.8 µM (active)
C[C@@H]1C[C@H]2[C@@H]3CCC4=CC(=O)C=C[C@]4(C)[C@@]3(F)[C@@H](O)C[C@]2(C)[C@@]1(O)C(=O)COP(=O)(O)O | inactive | 
CC(c1cc2ccccc2s1)N(O)C(N)=O (centres undefined) | inactive | 
Cc1ccc(C)c(OCCCC(C)(C)C(=O)O)c1 | inactive | 
CN(CCOc1ccc(CC2SC(=O)NC2=O)cc1)c1ccccn1 (centres undefined) | inactive | 
C[C@]12C=CC(=O)C=C1CC[C@@H]1[C@@H]2C(=O)C[C@@]2(C)[C@H]1CC[C@]2(O)C(=O)CO | inactive | 
CC(C)OC(=O)C(C)(C)Oc1ccc(C(=O)c2ccc(Cl)cc2)cc1 | inactive | 
